# Screening results deposited in PubChem BioAssay by PCMD.
# Most compounds without a hit are left out; they make up all but 0.33% or so of the library.
# FXIa single inh: blocks human coagulation factor XIa activity; AID 687; actives 0.3% (n = 33,000); inhibition, % at 10 µM; purified human FXIa, fluorogenic AMC substrate cleavage;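 active = inhibition above 40% in the primary screen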;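 also: 0% = enzyme without compound and 100% = blank wells lacking enzyme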
# FXIIa inh: blocks human coagulation factor XIIa activity. P00748. AID 701. actives 0.2% (n = 33,000). inhibition, % at 10 µM. purified human FXIIa, AMC substrate fluorescence, 2 h; in the data active = inhibition above about 30%;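 also: 0% = enzyme with vehicle only and 100% = no enzyme blank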
# Target sequence (P00748 20-372 limits assumed): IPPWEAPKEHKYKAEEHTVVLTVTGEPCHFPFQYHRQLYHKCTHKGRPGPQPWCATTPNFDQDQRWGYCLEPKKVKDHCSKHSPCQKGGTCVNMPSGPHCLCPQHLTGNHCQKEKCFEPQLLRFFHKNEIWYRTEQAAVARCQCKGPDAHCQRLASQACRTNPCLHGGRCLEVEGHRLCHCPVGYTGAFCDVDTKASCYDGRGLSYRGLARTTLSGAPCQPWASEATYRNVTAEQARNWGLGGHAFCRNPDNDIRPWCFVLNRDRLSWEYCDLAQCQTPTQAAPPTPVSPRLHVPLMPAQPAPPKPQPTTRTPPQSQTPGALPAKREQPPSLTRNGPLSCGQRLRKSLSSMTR
# Target sequence (P00748 373-615 limits assumed): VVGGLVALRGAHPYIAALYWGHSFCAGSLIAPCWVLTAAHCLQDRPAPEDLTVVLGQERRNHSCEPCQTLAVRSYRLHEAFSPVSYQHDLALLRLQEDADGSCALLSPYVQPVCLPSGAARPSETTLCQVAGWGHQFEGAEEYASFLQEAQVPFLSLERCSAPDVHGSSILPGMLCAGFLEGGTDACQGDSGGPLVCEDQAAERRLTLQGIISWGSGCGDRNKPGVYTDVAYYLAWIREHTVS
# * = called active by the depositor.
SMILES,FXIa single inh,FXIIa inh
CCn1nc(CC(=O)Nc2nnc(CC(=O)N3CCOCC3)s2)c2ccccc2c1=O,-5.2,4.8
CCn1nc(CC(=O)Nc2nnc(CC(=O)N3CCCC3)s2)c2ccccc2c1=O,65.7*,-15.1
OCCCn1c(-c2ccccc2)nc(=S)c2c1CCCC2,42.9*,7.3
CCCOc1cc(CN2CCCCC2)cc(C(C)=O)c1,6.5,5.7
Cc1ccc(N=Cc2c(O)n(-c3cc(Cl)ccc3N3CCOCC3)c(=O)c3ccccc23)cc1C,5.8,4.7
O=c1nc(-c2ccccc2)c2cc(Cl)ccc2[nH]1,103.4*,-16.2
CCCCc1c(O)nc(SCC(=O)NC(C)(C)C)n(-c2ccccc2C)c1=O,-2.0,3.0
COc1ccc(N2CCN(CC(O)COc3ccc4c(c3)CCC4)CC2)cc1 (stereo unspecified),0.1,-5.6
O=C(C1CCCCC1)N1CCCC(c2nc3c(nnn3Cc3ccccc3)c(=O)[nH]2)C1 (stereo unspecified),-0.3,-12.7
O=C(NCc1ccccc1)C1CCCN(S(=O)(=O)c2cccc3nonc23)C1 (stereo unspecified),61.1*,9.3
CC(c1ccccc1)n1cc(C(=O)NCc2ccccn2)nn1 (stereo unspecified),4.2,7.5
O=C(NCc1ccc2c(c1)OCO2)C1CCCN(S(=O)(=O)c2cccc3nonc23)C1 (stereo unspecified),8.4,3.4
O=C(NCc1ccccn1)c1cn(CCc2ccccc2)nn1,3.1,31.0*
O=C(c1ccccc1)N1CCCC(c2nc3c(nnn3Cc3ccccc3)c(=O)[nH]2)C1 (stereo unspecified),-2.1,36.9*
COc1cccc(-c2nc3ccccc3c(=O)o2)c1,-2.0,30.1*
COc1ccccc1Cn1c2nc3ccccc3nc2c2c(=O)n(CC(C)C)cnc21,-1.9,5.4
CC1CCCC(NC(=O)CSc2nnnn2C)C1C (stereo unspecified),-1.5,5.6
CN(C)CCCn1c(-c2ccccc2)nc(=S)c2c1CCCC2,-13.2,8.2
CCc1c(O)nc(SCC(=O)NC(C)(C)C)n(-c2ccccc2)c1=O,43.2*,1.3
Cn1nnnc1SCC(=O)N(C1CCCCC1)C1CCCCC1,105.5*,-14.3
CNC(=O)CN(c1ccc(C(C)C)cc1)S(C)(=O)=O,2.4,4.8
COc1cc(OC)cc(-c2nc3ccccc3c(=O)o2)c1,-4.2,15.4
CCOC(=O)c1[nH]c2ccc(Cl)cc2c1-c1ccccc1,30.3,-15.3
